# A selection: hits, their analogues and other compounds. The true share with any hit is near 11%.
# MCF10A rereplic = inducers of DNA re-replication in MCF 10A breast cells. AID 624296. actives 2.9% (n = 350,000). Potency, µM (highest dose often 46.1 µM), hits mostly activators. MCF 10A DNA re-replication, Hoechst nuclear intensity, 48 h; further: nearly all actives have a fitted effect of over 50% in size
# RORgamma inh = inhibitors of mouse ROR gamma transcriptional activity; P51450; Drosophila S2 Gal4-RORgamma UAS-luciferase reporter, 20 h; Potency, µM (titrated, usually from 53.6 µM), hits mostly inhibitors; actives 5.4% (n = 310,000); further: nearly all actives have a fitted effect of over 60% in size
# Target sequence (P51450 whole entry, looked up, the tested form may be a part): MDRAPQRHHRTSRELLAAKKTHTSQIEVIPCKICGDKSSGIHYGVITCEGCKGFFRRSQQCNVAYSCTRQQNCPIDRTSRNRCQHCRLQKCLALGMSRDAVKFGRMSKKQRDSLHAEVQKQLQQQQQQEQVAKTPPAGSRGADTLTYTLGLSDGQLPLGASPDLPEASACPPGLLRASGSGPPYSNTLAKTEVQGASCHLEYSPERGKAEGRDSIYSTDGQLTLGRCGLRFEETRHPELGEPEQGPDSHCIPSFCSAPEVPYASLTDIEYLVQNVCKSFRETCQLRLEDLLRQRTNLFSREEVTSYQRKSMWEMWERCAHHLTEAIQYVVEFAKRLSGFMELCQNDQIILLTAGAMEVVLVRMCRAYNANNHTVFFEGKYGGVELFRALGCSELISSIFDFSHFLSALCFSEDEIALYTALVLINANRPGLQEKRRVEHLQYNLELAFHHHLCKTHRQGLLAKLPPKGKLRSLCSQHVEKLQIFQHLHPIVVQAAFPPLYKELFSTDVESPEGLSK
#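 Stably transfected Drosophila Schneider cells are the test system, with ROR gamma fused to Gal4 and luciferase under UAS control; luminescence is read after 20 hr of 700 uM copper sulfate induction at ambient temperature.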
# IL-1B inflam inh = inhibitors of inflammasome signaling (IL-1 beta secretion) | activity change, % at 57.5 µM | actives 4.7% (n = 360,000) | THP-1 LPS/ATP IL-1B secretion, AlphaLISA, 16 h; active compounds read low | AID 743279; in the data active means activity change below about -50%; inconclusive means mostly about -30% to -49%
#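 Secreted IL-1B measured by AlphaLISA bead assay after 16 h compound exposure of THP-1 cells; compounds (final up to 57.5 uM) added 1 h before LPS (250 ng/mL) and ATP (1.25 mM) stimulation; lower signal means less secretion.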
# SW480 rerep = inducers of DNA re-replication in SW480 colon cancer cells; SW480 DNA re-replication, Hoechst DNA content imaging, 48 h; Potency, µM (titrated, usually from 46.1 µM), hits mostly activators; AID 624297; actives 1.8% (n = 340,000); further: nearly all actives have a fitted effect of over 55% in size
#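 Compounds, transferred as 23 nL by pin tool, were incubated with cells for 48 hr; DNA content per nucleus was then quantified by Hoechst staining and fluorescence plate imaging.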
# VP16 counter = Gal4-VP16 reporter inhibition counter-screen | Drosophila S2 Gal4-VP16 UAS-luciferase, luminescence, 20 h | actives 3.5% (n = 310,000) | Potency, µM (titrated, usually from 53.6 µM), most hits filed as inhibitors;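 further: Gal4-VP16 expression switched on by copper sulfate through the metallothionein promoter; nearly all actives have a fitted effect of over 50% in size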
# A number is an active result; 0 = inactive; ? = inconclusive; - = no result shown; [ ] = dose if it differs, or a comment. Unless noted, the call rests on the fitted dose curve; in most records, active means well fitted curve in the direction sought with a large enough effect; inconclusive means small, poorly fitted or top-dose-only effect, or another doubt; inactive means no such curve, though single readings can be large; an effect the other way counts as inactive or inconclusive.
SMILES,MCF10A rereplic,RORgamma inh,IL-1B inflam inh,SW480 rerep,VP16 counter
COC(=O)CN1C(=S)N(c2ccc(Cl)cc2)C(=O)C1CC(=O)Nc1ccc(Cl)cc1 (configuration not stated),?,?,0,0,0
CCCOc1ccc(C(=O)c2nc3c(n2O)CCCCC3)cc1,0,0,0,0,20µM
Cc1cc(O)cc2c(=O)c3ccccc3sc12,18.4µM,0,0,?,0
CCCc1[nH]n(-c2nc3ccccc3s2)c(=O)c1C=NCCCN(CC)CC,0,20µM,0,0,0
COc1ccc(/C=C/C(=O)N(CCC(N)=O)c2ccccc2)cc1S(=O)(=O)N1CCOCC1,0,-,0,4.61µM,-
CC1C/C(=C\c2cccnc2)C(=O)/C(=C/c2cccnc2)C1 (configuration not stated),?,1.12µM,-101.2,?,0.631µM
CCCNC(=O)C1(C)CCN(Cc2cc(-c3ccccc3)on2)C1 (configuration not stated),-,-,0,-,-
COc1ccccc1-c1c(-c2ccc(O)cc2O)n[nH]c1C(F)(F)F,0,?,0,0,0
O=C(N/N=C/C=C/c1ccco1)c1ccncc1,0,10µM,0,0,?
CCc1nc(Nc2ccc3c(c2)OCCO3)c2oc3ccccc3c2n1,?,0,0,0,0
Cc1cc(/C=C(\C#N)C(=O)NCc2ccco2)c(C)[nH]1,0,0,-51,0,0
COc1ccc2c(c1)c1ncn(Cc3ccc(F)cc3)c(=O)c1n2C,0,0,0,0[9.22 µM],0
c1cc(-c2cnc3cccnn23)c2cccnc2c1,-,-,0,-,-
CCCCNc1c(-c2cccc(-c3cc(C(C)=O)cs3)c2)nc2cc(C)ccn12,?,-,-80,?,-
CCOc1ccc(-c2nc(N)ncc2Oc2ccccc2Br)c(O)c1,?,0,0,0,?
Oc1ccc(/C=N/NC(=S)Nc2cccnc2)c(O)c1,?,0,-65,0,?
Cc1ccc(-c2nc(C=Nc3ccc(O)cc3)c(O)o2)cc1,14.6µM,0,-86.1,5.8µM,0
O=C1N/C(=N\c2ccccn2)SC1Cc1ccc(Cl)cc1 (configuration not stated),?,2µM,0,0,3.16µM
Cc1ccc(-n2c3nc(=O)[nH]c(=O)c-3cc3cc([N+](=O)[O-])ccc32)cc1,?,?,-107,?,?
CCC1Sc2ccc(S(=O)(=O)N3CCN(c4ccccc4)CC3)cc2NC1=O (configuration not stated),20.6µM,?,0,?,0
Oc1ccc(/C=N/Nc2nc(-c3ccc(Cl)cc3)cc(C(F)(F)F)n2)cc1,?,0,-99.1,?,0
CCOC(=O)c1c(NC(=O)CSc2nnnn2-c2ccccc2OCC)sc2c1CC(C)(C)NC2(C)C,?,-,-78,?,-
Cc1ccc(-c2csc3ncnc(N4CCN(S(=O)(=O)c5ccc(C#N)cc5)CC4)c23)cc1,-,-,0,-,-
COc1cccc(NC(=S)N2CCN(C/C=C/c3ccccc3)CC2)c1,0,10µM,0,0,?
Cc1nc(-c2ccccc2)nc2[nH]c(-c3ccccc3)cc(=O)c12,0,0,0,0,0
SMILES,MCF10A rereplic,RORgamma inh,IL-1B inflam inh,SW480 rerep,VP16 counter
Cc1cnc(NC(=O)c2cc(-c3ccccc3)nn2-c2ccccc2)s1,0,-,0,0,-
O=C(NCc1ccco1)C1CCN(C(=O)c2ccc(Cl)cc2)CC1,0,-,0,0,-
CCCCN(C)CCNC(=S)Nc1ccc2nc(N3CCN(CC)CC3)cc(C)c2c1,?,0,-63.1,?,0
COc1cc(C(=O)N/N=C(\C)c2ccc(NC(=O)Cc3ccccc3)cc2)ccc1O,0,0,0,0,0
Cn1nc(C(C)(C)C)cc1N1C(=O)CCC1(C)C(=O)NC1CCCCC1 (configuration not stated),-,-,0,-,-
CCCCn1c(N)c(N(CCOC)C(=O)CCNC(=O)c2ccc(Br)cc2)c(=O)[nH]c1=O,0,-,0,0,-
Cc1cccc([C@H]2[C@@H]3C=CC(C)C[C@@H]3C(=O)N2Cc2ccccc2)c1 (some centres not stated),-,0,-,-,0
COCc1ccc(CN2CCC(C(=O)Nc3cccc(-c4cscn4)c3)CC2)o1,0,0,-73,0,?

# High-throughput results (PubChem BioAssay)
